# KB-3-1 tox: qHTS assay for MDR1-selective chemotherapeutics: Primary screen using the parental adenocarcinoma cell KB-3-1. KB-3-1 viability, CellTiter-Glo ATP luminescence, 72 h. Potency, µM (series often up to 46.1 µM), usual class: cytotoxic. AID 1347075, 2019. actives 1.4% (n = 400,000); further: potency means the concentration at half of the fitted maximal effect; on the % scale 0 is the no-effect control and ±100 the full control effect; nearly all actives have a fitted effect of over 60% in size
#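 Viability of parental KB-3-1 cells, measured by CellTiter-Glo luminescence, followed a 72 h incubation at 37 °C with pinned compounds in phenol-red-free DMEM containing 10% FBS.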
# MCF10A rerep: A quantitative high throughput screen for small molecules that induce DNA re-replication in MCF 10a normal breast cells. MCF 10A DNA re-replication, Hoechst nuclear intensity, 48 h. Potency, µM (doses to about 46.1 µM), without a hit: at the highest dose activity, positive = re-replication, usual class: activators. actives 2.9% (n = 350,000); further: potency means the concentration at half of the fitted maximal effect; % of control where 0% means no effect; nearly all actives have a fitted effect of over 50% in size
# KB-V1 cytotox: qHTS assay for MDR1-selective chemotherapeutics: Primary screen using the drug-selected MDR subline cells KB-V1; actives 3.4% (n = 400,000); Potency, µM (series often up to 46.1 µM), hits mostly cytotoxic; AID 1347076, 2019; KB-V1 MDR cells viability, CellTiter-Glo, 72 h; further: potency means the concentration at half of the fitted maximal effect; on the % scale 0 is the no-effect control and ±100 the full control effect; nearly all actives have a fitted effect of over 60% in size
#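 Drug-selected KB-V1 cells, grown in DMEM lacking phenol red with 10% FBS, receive compound titrations; after three days at 37 degrees C, surviving cell ATP is quantified by CellTiter-Glo luminescence and responses normalized and curve-fitted.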
# DRD3 agonist: qHTS of D3 Dopamine Receptor Agonist: qHTS | max activation, % | actives 0.58% (n = 410,000) | AID 652048, 2013 | D(3) dopamine receptor (Homo sapiens), P35462 | D3R DiscoveRx beta-arrestin cells, luminescence, 90 min; in the data active means max activation above about 30%; further: 0% is about no effect
# Target sequence (P35462 whole entry, looked up): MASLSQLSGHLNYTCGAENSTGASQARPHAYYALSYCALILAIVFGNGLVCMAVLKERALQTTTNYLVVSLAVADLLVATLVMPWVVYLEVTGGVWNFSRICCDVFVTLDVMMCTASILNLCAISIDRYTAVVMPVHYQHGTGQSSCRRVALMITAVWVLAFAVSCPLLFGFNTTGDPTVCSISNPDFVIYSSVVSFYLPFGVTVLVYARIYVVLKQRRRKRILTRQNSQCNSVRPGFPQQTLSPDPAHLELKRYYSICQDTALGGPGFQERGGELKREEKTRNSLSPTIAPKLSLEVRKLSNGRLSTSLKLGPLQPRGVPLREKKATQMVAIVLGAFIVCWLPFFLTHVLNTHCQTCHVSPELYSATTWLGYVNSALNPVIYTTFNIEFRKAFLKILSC
#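 Agonist-mode cell screen: cells plated at 1500/well and incubated overnight at 37 °C, then exposed to library compounds for 90 min at 37 °C. Detection reagent was added for 30–60 min at room temperature, and luminescence was read.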
# DRD3 antagonist: qHTS of D3 Dopamine Receptor Antagonist: qHTS. D3R cells, DiscoveRx beta-arrestin luminescence, antagonist mode; active compounds read low. max response, negative = inhibition, %. actives 2.5% (n = 360,000). AID 652054, 2013; in the data active means max response below about -50%; inconclusive means no clear call, values can overlap the other calls; further: on the % scale 0 is the no-effect control and ±100 the full control effect
#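 Cells plated overnight at 1500 cells/well, then exposed to library compounds with dopamine controls for 90 minutes at 37 degrees C. DiscoveRx reagent added for 30–60 minutes at room temperature; luminescence read, quantitative HTS format.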
# SW480 rereplic: A quantitative high throughput screen for small molecules that induce DNA re-replication in SW480 colon adenocarcinoma cells. SW480 DNA re-replication, Hoechst DNA content imaging, 48 h. Potency, µM (top dose mostly 46.1 µM), inactives show at the highest dose re-replication activation, actives largely listed as activators. actives 1.8% (n = 340,000). AID 624297, 2012; further: potency means the concentration at half of the fitted maximal effect; % of control where 0% means no effect; nearly all actives have a fitted effect of over 55% in size
#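 Cells (250 per well) received 23 nL compound or DMSO by pin tool and were kept 48 hr at 37 C, 5% CO2. Nuclei were then stained with Hoechst for 40 min and scanned for DNA content.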
# * marks the source's active call; other numbers are inactive results; i = inactive; ? = inconclusive; / = not tested or not shown; ! = not active in a repeat; [ ] = another dose, or the depositor's remark. An excerpt weighted towards active compounds, which were near 8.9% of everything screened. Unless noted, the call rests on the fitted dose curve; in most records, active means well fitted curve in the direction sought with a large enough effect; inconclusive means small, poorly fitted or top-dose-only effect, or another doubt; inactive means no such curve, though single readings can be large; an effect the other way counts as inactive or inconclusive.
SMILES,KB-3-1 tox,MCF10A rerep,KB-V1 cytotox,DRD3 agonist,DRD3 antagonist,SW480 rereplic
O=C(Nc1cccc(C(=O)N2CCN(c3cccc(Cl)c3)CC2)c1)c1nsc2ccccc12,i,/,i,5.2,/,/
CCC(=O)Nc1ccc(-c2ccc(NC(=O)CC)c(OC)c2)cc1OC,i,-1.9%,i,0.1,-1.5,?
CCN1/C(=C/C=C/C=C/C=C/c2sc3ccccc3[n+]2CC)Sc2ccccc21,16.4µM*,?,i,1.2,?,7.9%
Cc1ccc(NC(=O)CSc2nc3ccccc3nc2N2CCCC2)cc1,18.4µM*,13.2%,?,3.4,0.0,19.3%
Cc1csc2nc(O)c(C(=O)NCCCc3ccccc3)c(=O)n12,?,1.1%,16.4µM*,4.7,27.1,-0.6%
Cn1c(=O)c2c(nc(NCc3ccccc3)n2Cc2ccc(Cl)c(Cl)c2)n(C)c1=O,?,/,18.4µM*,16.6,/,/
Cn1c(CCN2CCN(c3ccccn3)CC2)nc2cc(NC(=O)COc3ccc(Cl)cc3)ccc21,i,2.6%,?,7.2,-27.1,7.31µM*
OC1(c2ccc(Cl)cc2)CCN(Cc2cn[nH]c2-c2ccc(F)cc2)CC1,i,0.9%,i,-15.0,-97.6*,3.2%
CCOc1cc(C#N)c(NC(=O)c2ccco2)cc1OCC,6.51µM*,?,?,3.4,-27.6,9.2µM*
O=C(Oc1ccccc1Cl)c1ccccc1,/,16.4µM*,/,-24.7,-28.8,15.0%
Cc1cccc(Nc2c3c(nc4nncn24)CCC3)c1C,/,/,/,-7.3,/,/
CCOC(=O)c1c(C)oc2cc(Br)c(OC(C)C(=O)OCC)cc12 (centres undefined),i,?,?,-23.0,21.7,?
CCOC(=O)C1=C(C)OC(N)=C(C#N)C1c1ccc(O)c(OC)c1 (centres undefined),i,-2.4%,i,-5.9,-62.1*,-6.0%
Cc1ccc(OCC(=O)Nc2ccc(N3CCCC3)cc2)cc1C,i,0.9%,i,-3.7,-9.2,0.1%
COc1cc2c(c(OC)c1OC)-c1c(cc3c(c1OC)OCO3)C[C@@H](C)[C@](C)(O)C2,/,/,/,8.3,/,/
Cc1nnc(SCC(=O)Nc2cccc([N+](=O)[O-])c2)n1CC1CCCO1 (centres undefined),i,-0.2%,i,5.5,-0.7,-56.7%
Cc1nn(C)c2c1c(-c1ccccc1)cc(=O)n2Cc1ccc(Cl)cc1,i,/,i,10.9,/,/
CC1CCN(C(=O)CSc2nnc3c(n2)[nH]c2ccccc23)CC1,?,2.5%,16.4µM*,14.8,-11.0,-10.0%
O=C1CC(N2CCCCCC2)C(=O)N1c1ccc(F)cc1 (centres undefined),i,13µM*,?,-4.8,-14.0,?
CNC(=O)Cn1cc(S(=O)(=O)Cc2ccccc2F)c2ccccc21,i,/,i,3.3,/,/
Cc1cc(C)n2nc(CNC(=O)c3cccc(N(C)C)c3)nc2n1,i,/,i,-23.2,/,/
O=C(Nc1ccc(C(=O)OCc2cc(=O)n3c4c(sc3n2)CCCC4)cc1)c1cccc(F)c1,/,/,/,-4.7,/,/
Cc1c(C(=O)NC(=S)Nc2cccnc2)cccc1[N+](=O)[O-],i,-17.0%,i,-13.8,-64.6*,-8.3%
Cn1c(=O)oc2cc(S(=O)(=O)NC3CCCc4ccccc43)ccc21 (centres undefined),i,16.6%,i,-2.8,21.9,-13.3%
CCOC(=O)c1sc(NC(=O)CSc2nnnn2-c2ccc(C)cc2C)nc1C,i,?,i,6.0,0.0,-5.8%[9.22 µM]
SMILES,KB-3-1 tox,MCF10A rerep,KB-V1 cytotox,DRD3 agonist,DRD3 antagonist,SW480 rereplic
Cc1ccc2ccccc2c1CSc1nc(N)nc2c1ncn2CC(C)C,i,20.6%,20.6µM*,-1.9,-5.6,1.5%
CCc1c(O)nc(SCC(=O)Nc2ccccc2)n(-c2ccccc2)c1=O,i,3.66µM*,i,9.8,7.5,20.6µM*
O=C(CSc1ncc2c(n1)-c1cc(Cl)ccc1N(Cc1ccccc1F)S2(=O)=O)Nc1cccc(C(F)(F)F)c1,i,/,i,-13.0,/,/
Cc1occc1C(=O)N/N=C/C1=C(N2CCOCC2)C(=C\c2ccc(Cl)cc2Cl)/CC1,i,2.06µM*,?,2.0,21.0,2.91µM*
CCOc1ccc(S(=O)(=O)NCc2ccccn2)cc1NC(=O)c1ccccc1F,?,?,?,-9.0,-13.6,0.82µM*
Oc1cccc(/C=N/Nc2cc(N3CCOCC3)nc(N3CCOCC3)n2)c1,i,?,?,1.7,-5.7,5.8µM*
COc1cc(CNc2ncnc3c2ncn3[C@H]2CN(Cc3cccc4ccccc34)C[C@@H](CO)O2)cc(OC)c1OC,?,/,20.6µM*,-1.2,-1.7,/
c1ccc2c(c1)CCN(c1ncnc3c1[nH]c1ccccc13)C2,i,?,9.2µM*,2.1,-52.5*,?
CC(C)=CCN1CCN(CCC2=C(C)CCCC2(C)C)CC1CCO (centres undefined),?,?,i,-14.4,-90.2*,-8.3%
C[C@H](CO)N1C[C@H](C)[C@@H](CN(C)C(=O)Nc2ccc(C(F)(F)F)cc2)Oc2ccc(NC(=O)NC3CCCCC3)cc2C1=O,i,?,i,6.0,30.5,-7.2%
COCCn1c(-c2ccc(OC)cc2)cnc1SCC(=O)Nc1cccc2ccccc12,i,0.1%,7.31µM*,2.2,34.9,3.9%
CC(C)Oc1ccc(C(=O)N2CCN(c3nc4c(F)cc(F)cc4s3)CC2)cc1,i,/,i,-10.1,/,/
Cc1cc(CNC(=O)c2cccc([N+](=O)[O-])c2C)c2ccccc2n1,i,-2.1%,5.8µM*,4.5,15.9,13.2%
COc1ccc(CNC(=O)c2c(O)c3cccc4c3n(c2=O)CCC4)cc1,i,-0.4%,14.6µM*,6.0,14.0,-54.1%
Clc1ccccc1Cn1cccc1C1=NC(Cc2ccccc2)CO1 (centres undefined),i,/,i,-1.5,/,/
CCCC(=O)Nc1sc(C)c(C)c1C#N,i,-0.4%,i,2.6,10.8,-11.4%
